TRPML1 inh: blocks the human TRPML1 channel; TRPML1-inducible cells, Ca2+ dye fluorescence, FDSS; stronger effect = lower value; inhibition of EC80 agonist-evoked calcium signal; activity change, negative = inhibition, % (no concentration beside the values); 390,000 tested, 0.02% active; in the data active = activity change below about -50%; inconclusive = between about -30% and that limit;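 also: stimulus is agonist 54-4 at its EC80 concentration; % is scaled to controls: 0 for no effect and ±100 for the full control effect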
Target sequence (Q9GZU1 whole entry, looked up): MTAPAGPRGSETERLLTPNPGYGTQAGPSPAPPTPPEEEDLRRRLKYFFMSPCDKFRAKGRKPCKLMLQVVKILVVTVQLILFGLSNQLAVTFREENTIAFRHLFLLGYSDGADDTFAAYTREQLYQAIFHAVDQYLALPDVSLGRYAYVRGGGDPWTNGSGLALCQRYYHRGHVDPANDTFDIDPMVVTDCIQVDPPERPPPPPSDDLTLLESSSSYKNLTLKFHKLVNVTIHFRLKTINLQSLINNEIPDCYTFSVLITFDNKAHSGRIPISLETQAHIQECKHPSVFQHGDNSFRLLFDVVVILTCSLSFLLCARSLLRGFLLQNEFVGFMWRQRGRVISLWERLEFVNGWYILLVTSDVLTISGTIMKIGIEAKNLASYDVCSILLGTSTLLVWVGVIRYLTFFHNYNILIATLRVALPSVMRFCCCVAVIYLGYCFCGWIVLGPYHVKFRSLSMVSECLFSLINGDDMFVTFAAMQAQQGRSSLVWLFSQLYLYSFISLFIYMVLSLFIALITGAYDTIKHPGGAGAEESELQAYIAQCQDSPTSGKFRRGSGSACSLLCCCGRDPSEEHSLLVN
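TRPML1-DL cells, Tet-induced overnight (~16 h, 37 °C) at 1,500 cells/well, were loaded with Ca8 no-wash dye plus quencher for 45-90 min at room temperature. Compounds were pinned during FDSS kinetic reading; agonist 54-4 at EC80 (4 uM final) then added.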
KCNH2 WT inh: blocks the wildtype human KCNH2 potassium channel. Q12809. U2OS, BacMam KCNH2, thallium flux FluxOr; stronger effect = lower value. activity change, % at 1.84 µM. AID 720551. 340,000 tested, 0.37% active;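 active = maximum activity change below -70%; inconclusive = maximum activity change between -70% and -50%; inactive = maximum activity change above -50%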; also: % is scaled to controls: 0 for no effect and ±100 for the full control effect
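U2OS cells were transduced with wild-type KCNH2 virus (2.03 x 10^8 / mL) for 4 h at room temperature, then cultured overnight at 37 C. Thallium flux was read with FluxOr dye. Rate constants were normalized to DMSO controls.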
TRHR ag: activates the human TRH receptor; P34981; TRHR cells, calcium flux fluo-8, FDSS agonist mode; activation, % at 2 µM; 360,000 tested, 0.18% active; in the data active = activation above about 30%; also: 0% is about no effect
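Agonist-mode FDSS calcium read (Ex 480/Em 530, 1 s cycles) in 1536-well TRHR cells with fluo-8 dye, after 10-cycle baseline and 23 nL compound addition; TRH at EC20 (10 nM final) added afterwards for the enhancer phase.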
TRHR PAM: allosterically enhances the human TRH receptor. 360,000 tested, 0.66% active. enhancement, % at 2 µM. P34981. AID 493056. TRHR cells, fluo-8 calcium fluorescence, EC20 TRH enhancement; in the data active = enhancement above about 30%; also: 0% is about no effect
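TRHR-expressing cells loaded with fluo-8 calcium dye were read kinetically (ex 480/em 530) during compound addition, then stimulated with an EC20 of TRH (10 nM final). Enhancement of the Gq-mediated intracellular calcium response was scored.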
KCNH2 3.1 inh: KCNH2 3.1 (human) potassium channel inhibition; AID 720553; 340,000 tested, 0.95% active; activity change, % (tested at about 1.8 µM); U2OS KCNH2 3.1, thallium flux FluxOr; stronger effect = lower value;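 active = maximum activity change below -70%; inconclusive = maximum activity change from -70% to -50%; inactive = maximum activity change above -50%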;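 also: thallium influx rate constant from kinetic fluorescence after stimulation buffer; % is scaled to controls: 0 for no effect and ±100 for the full control effect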
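Thallium flux via FluxOr fluorescence (Red40 quencher, 45 min loading) in U2OS cells virally expressing the KCNH2 3.1 isoform (1.77 x 10^8 /mL virus, overnight at 37 C). Rate constants from 2-min kinetic reads post-stimulation, normalised to positive and negative controls.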
TRPML1 ag: agonists of human TRPML1 channel; Q9GZU1; TRPML1-expressing cells, Ca2+ dye fluorescence, FDSS; activation, % (no concentration beside the values); 410,000 tested, 0.12% active; AID 624414; in the data active = activation above about 50%; inconclusive = mostly about 30% to 49%; also: 0% is about no effect
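Cells: TRPML1-DL, 1X Tet inducer, ~16 h at 37 degrees C/5% CO2. Dye: ABD Ca8 no-wash + quencher, 45-90 min RT. Read: 10 s baseline, compound add, 110 s agonist phase; 54-4 EC80 (4uM final), 110 s antagonist phase.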
Active calls of the source: *; ? = inconclusive; . = no result shown; ! = repeats disagree. A selection: hits, their analogues and other compounds. The true share with any hit is near 1.7%.

SMILES	TRPML1 inh	KCNH2 WT inh	TRHR ag	TRHR PAM	KCNH2 3.1 inh	TRPML1 ag
CCCCCc1cc(=O)oc2c(C(CCN3CCCCC3)c3ccc4c(c3)OCO4)c(OC)cc(OC)c12 (centres undefined)	-11	-80*	0	2	-42	1
Cc1n[nH]c(C)c1Sc1ccccc1N=Cc1cc(Cl)cc([N+](=O)[O-])c1O	48	-133*	0	6	-5	1
O=C(CN1CCN(Cc2ccccc2)CC1)Nc1ccc(Br)cc1	-1	-33	0	-8	-84*	1
Clc1ccc(CN2CCC(c3nc4ccc(Cl)cc4[nH]3)CC2)cc1	-11	-96*	-1	-2	-97*	3
O=C(CCNC(=O)c1ccccc1)OCN1C(=O)c2ccccc2C1=O	2	-1	0	-8	-73*	-1
COc1ccc(CN(C)C(C)C(=O)Nc2ccc([N+](=O)[O-])cc2Cl)cc1OC (centres undefined)	5	0	0	-8	-85*	1
CCOC(=O)C1CCN(C(c2cccc(F)c2)c2c(O)cc(C)n(CCOC)c2=O)CC1 (centres undefined)	-1	.	0	6	.	2
CCN(c1ccccc1)S(=O)(=O)c1ccc(OC)c(NC(=O)COc2ccc(C(C)=O)cc2)c1	-6	8	8	-2	5	-1
CCOc1ccccc1NC(=O)c1ccc(OCC)c([N+](=O)[O-])c1	49	2	0	-4	-19	2
Cc1ccc(NC(=O)Cn2c(=O)n(CCCCC(=O)NCCc3ccc(Cl)cc3)c(=O)c3ccccc32)cc1	13	.	0	17	.	-1
Cc1ccc(/C=N/NC(=O)Cn2cnc3ccccc32)o1	10	5	0	1	3	1
CN(C)c1cc(-c2ccc(Cl)c(Cl)c2)oc(=O)c1Cl	1	2	0	2	-98*	0
Cc1nc2sc3c(=O)[nH]nnc3c2c(C)c1Br	34	0	1	-13	-9	1
Cc1cccc(NC(=O)Nc2c(C)n(C)n(-c3ccccc3)c2=O)c1	1	-102*	2	10	0	2
COc1ccc(S(=O)(=O)NCC(=O)N(CC(=O)NCc2ccco2)Cc2ccc(F)cc2)cc1	-1	-19	2	-9	-8	0
CC(C)CN1CCC(=O)N([C@H](COc2ccccc2)Cc2ccccc2)CC1	2	-13	0	-7	-90*	1
CCOC(=O)CSc1nc2ccccc2n1CC(=O)NC(C)(C)C	-7	-26	1	30*	13	1
O=C(NC1CCCCC1)[C@@H]1CC=C[C@@H]2CCN(Cc3ccc(Cl)c(Cl)c3)C(=O)[C@@H]21	.	.	.	.	.	-1
OC(COc1ccc(Br)cc1)CN1CCC(Cc2ccccc2)CC1 (centres undefined)	2	-117*	2	9	-104*	0
O=C(NCCCN1CCN(CCCNC(=O)c2cccc([N+](=O)[O-])c2)CC1)c1cccc([N+](=O)[O-])c1	12	-41	-1	-3	-81*	0
COc1cc(/C=C2\SC(=S)N(NC(=O)c3cccnc3)C2=O)ccc1O	12	-3	13	1	1	13
COc1ccc(C(=O)NNC(=O)c2ccc3ccccc3c2)cc1	-8	-2	.	.	4	0
CCOC(=O)C1CCN(C(=O)COC(=O)c2cccc(F)c2)CC1	-3	5	0	36*	21	0
COc1cc(/C=C(\C#N)c2nn(CCO)c(N)c2C#N)cc(OC)c1OC	5	-5	0	33*	-14	1
Cc1ccc(N(CC(O)CN2CCCC2)S(=O)(=O)c2ccc(C)cc2)cc1 (centres undefined)	-4	-47	-1	2	-104*	1
SMILES	TRPML1 inh	KCNH2 WT inh	TRHR ag	TRHR PAM	KCNH2 3.1 inh	TRPML1 ag
S=c1[nH]nc(-c2ccccc2)n1Cc1ccccc1	-8	0	-1	-1	13	0
COc1ccccc1C(=O)OCc1cc(=O)n2nc(C3CC3)sc2n1	4	.	1	13	.	0
Cc1cc2oc(C(=O)Nc3ccc(S(=O)(=O)N(C)Cc4ccccc4)cc3)cc(=O)c2cc1C	-11	.	0	31*	.	0
Cc1cccc(N2CCN(CCCNC(=O)Cn3ncc4c([nH]c5ccccc54)c3=O)CC2C)c1 (centres undefined)	23	.	0	3	.	5
COc1ccc(C(=O)Nc2ccc(NC(=O)c3ccco3)cc2)cc1	-1	-9	-2	39*	13	0
COc1ccc(NC(=O)NCCCN2CCN(c3ccccc3F)CC2)cc1	-12	13	0	-3	-40	0
Cc1cc(NC(=O)CN(C)CC(=O)Nc2ccc(Cl)cc2)no1	-4	11	.	.	-120*	-1
CCOc1ccc(C(=O)Nc2ccc(NC(=O)c3cccs3)cc2)cc1[N+](=O)[O-]	27	-81*	0	-3	-99*	1
Cc1cc(C)nc(/N=C(\N)Nc2ccc(OCc3ccccc3)cc2)n1	5	18	50*	-3	-80*	81*
CCc1cccc2c1NC(=O)C21N2CCCC2C(C(=O)c2ccc3ccccc3c2)C12C(=O)Nc1ccccc12 (centres undefined)	29	-2	1	-1	-113*	3
CCOC(=O)C1(CCOc2ccccc2)CCN(Cc2cc(OC)c3c(c2)OCO3)CC1	13	-32	-1	1	-71*	1
CN(C)C(=S)NCc1ccccc1	19	15	0	38*	-8	0
CCCCCCCCCCOC(=O)Cn1c(COc2cccc(C)c2)[n+](C)c2ccccc21	39	-20	0	-6	-26	0
CCNc1nc(Oc2ccc(=O)[nH]n2)nc(SC)n1	7	-8	0	32*	-8	-1
CN(Cc1cccc(F)c1)C(=O)c1ccc(S(=O)(=O)N2CCOCC2)cc1	8	-5	0	2	-11	0
Cc1ccc(S(=O)(=O)/N=C2\SC(CC(=O)Nc3ccc(F)cc3)C(=O)N2c2ccccc2)cc1 (centres undefined)	22	-3	0	5	-5	0
Cc1cc(C)c(CN2CCC(CO)(CCOc3ccccc3)CC2)cc1C	13	-35	4	4	-111*	0

Source: PubChem BioAssay (National Center for Advancing Translational Sciences (NCATS))
